# Data published in PubChem BioAssay AID463173 (ICCB-Longwood Screening Facility, Harvard Medical School, 2010).
# Among all 52,000 compounds or so, about 4,300 (8.3%) were called active. The sample as a whole holds a higher share of actives than the screen did. A number with no mark means an inactive call. Cut-off read from the data, not from the text of the source: active = survival mostly below about 52% (no sharp cut-off); inactive = mostly above about 56%.
# System: DeltatarO mutant
# Assay: growth inhibition of S. aureus wild type versus tarO mutant, primary screen, teichoic acid synthesis inhibitors, RN4220, OD600 (AID 463173)
# Conditions: OD600, 18 h, stronger effect = lower value, concentration not given here
row,SMILES,survival
1,COc1ccccc1CNCCc1ccccc1,95%
2,O=C(Nc1ccc(Br)cc1C(=O)c1ccccc1Cl)c1ccccc1F,52%
3,O=c1cccc2n1CC1CC2CN(c2nc(Cl)nc(Cl)n2)C1 (configuration not stated),80%
4,Cc1ccc(-n2c(/C=C/c3ccc(Br)s3)nc3ccccc3c2=O)cc1C,90%
5,CCOc1ccc(CN(CCc2ccc3c(c2)OCO3)Cc2cccc(OC)c2)cc1,44%
6,COc1ccc(-c2nc(CN3C(=O)CN=C(c4ccccc4Cl)c4cc(Cl)ccc43)c(C)o2)cc1OC,63%
7,Cc1cc(OCC(=O)N2CCN(CCc3ccncc3)CC2)ccc1Cl,49%
8,CCOc1ccc2nc(NC(=O)c3cccn(Cc4ccccc4)c3=O)sc2c1,94%
9,Cc1ccccc1-n1c(/C=C/c2ccccc2F)nc2ccccc2c1=O,5% (active)
10,CCCOc1ccc(C2SCC(=O)Nc3c2c(C)nn3-c2cccc(C)c2)cc1OC (configuration not stated),41% (active)
11,O=c1c2ccccc2nc(/C=C/c2ccccc2O)n1-c1ccc(Br)cc1,41% (active)
12,CC(=O)OC1(c2ccccc2)CCN(C)C2CCCCC21 (configuration not stated),91%
13,O=C(COc1ccccc1Cl)N1CCN(CCc2ccncc2)CC1,95%
14,N#Cc1cc2c(nc1SCC(=O)Nc1ccc(F)c(Cl)c1)C1CCN2CC1,-2% (active)
15,N#Cc1cc(F)c(N2CCNCC2)cc1Cl,74%
16,COc1ccccc1C1SCC(=O)Nc2c1c(C)nn2-c1cccc(C)c1 (configuration not stated),-1% (active)
17,COC(=O)c1ccccc1NC(=O)c1cccn(Cc2cccc(Cl)c2)c1=O,73%
18,COc1cc2[nH]c(=O)n(-c3ccc(C)cc3)c(=O)c2cc1OC,94%
19,CN1CCN(c2csc3ccc(F)cc3c2=O)CC1,98%
20,Cc1ccc(OCC(=O)Nc2ccc(Cl)cc2C(=O)c2ccccc2)cc1C,69%
21,O=C(Nc1ccc(Cl)cc1C(=O)c1ccccc1)c1cc(Cl)cc(Cl)c1,150%

row,SMILES,survival
1,COc1cccc(-n2c(/C=C\c3ccc(Cl)cc3)nc3ccccc3c2=O)c1,30% (active)
2,O=S1(=O)N(Cc2ccccc2)CCCN1Cc1ccc(F)cc1Cl,87%
3,CCCC12CN3CC(CCC)(CN(C1)C3c1ccccn1)C2=O (configuration not stated),84%
4,COc1cccc(C2SCC(=O)Nc3c2c(C)nn3-c2ccc(C)c(Cl)c2)c1OC (configuration not stated),55%
5,Cc1ccc(-n2c(/C=C/c3cc(Br)cs3)nc3ccccc3c2=O)cc1,74%
6,CSc1ncc(C(=O)Nc2ccc(Cl)cc2C(=O)c2ccccc2)c(C)n1,98%
7,O=c1c2ccccc2nc(/C=C/c2cccc3ccccc23)n1-c1ccc(Cl)cc1,78%
8,COc1ccc(OCC(=O)N2CCN(CCc3ccncc3)CC2)cc1,82%
9,CCCCCn1c(=O)c(C(=O)Nc2ccccc2S(N)(=O)=O)c(O)c2ccccc21,0% (active)
10,Nc1c(C(=O)Nc2cccc(Br)c2)sc2nc3c(cc12)N1CCC3CC1,40% (active)
11,Nc1c(C(=O)Nc2ccc(Cl)c(C(F)(F)F)c2)sc2nc3c(cc12)N1CCC3CC1,4% (active)
12,O=C(Nc1ccc(Br)cc1C(=O)c1ccccc1Cl)c1ccc(Br)cc1,144%
13,O=C(CN1C(=O)CN=C(c2ccccc2)c2ccccc21)Nc1cccc(C(F)(F)F)c1,57%
14,O=C(Nc1nc2ccccc2s1)c1cccn(Cc2ccccc2)c1=O,83%
15,CCOc1ccccc1NC(=O)c1cccn(Cc2ccccc2C)c1=O,70%
16,Cc1cccc(-n2c(/C=C/c3cn(C)c4ccccc34)nc3ccccc3c2=O)c1,21% (active)
17,O=c1c2ccccc2nc(/C=C\c2cccc(Br)c2)n1-c1ccc(O)cc1,100%
18,COc1ccc(C(C(=O)NC2CCCCC2)N(CCN2CCOCC2)C(=O)Cc2c[nH]c3ccccc23)cc1OC (configuration not stated),59%
19,CCN(CC)C(=O)c1ccc(NC(=O)c2ccc(-c3nn(C)c(=O)c4ccccc34)cc2)cc1,68%
20,CCN(CC)C(=O)c1ccc(NC(=O)Cn2nc(-c3ccc(C)cc3)c3ccccc3c2=O)cc1,50%
21,Cc1ccc(Cl)cc1NC(=O)N(Cc1ccc2c(c1)OCO2)C1CCN(Cc2ccccc2)CC1,55%

row,SMILES,survival
1,C=C1N2CCC(CC2)C1(O)c1ccc(C)cc1 (configuration not stated),44% (active)
2,CNC(=O)Oc1c(Cl)cc(Cl)cc1Cl,96%
3,COc1ccc(-n2c(/C=C\c3ccccc3F)nc3ccccc3c2=O)cc1OC,89%
4,CN1C(=O)C(Cc2nc3ccccc3c(=O)n2-c2ccccc2)c2ccccc21 (configuration not stated),85%
5,Cc1ccc(-n2c(/C=C\c3ccc(F)c(F)c3)nc3ccccc3c2=O)c(C)c1,98%
6,CCc1ccc(OCC(=O)N2CCN(CCc3ccncc3)CC2)cc1,98%
7,Cc1[nH]c2c(C)cccc2c1CCN,37% (active)
8,Cc1ccc(NC(=O)N(Cc2ccc3c(c2)OCO3)C2CCN(Cc3ccccc3)CC2)cc1Cl,128%
9,N#Cc1cc2c(nc1SCC(=O)Nc1ccc(Cl)c(C(F)(F)F)c1)C1CCN2CC1,-1% (active)
10,Cc1cccc(-n2c(/C=C/c3cccc4ccccc34)nc3ccccc3c2=O)c1,94%
11,Cc1ccc(NC(=O)N(Cc2ccc3c(c2)OCO3)C2CCN(Cc3ccccc3)CC2)cc1F,87%
12,Cc1cccc(-n2c(/C=C/c3c(C)[nH]c4ccccc34)nc3ccccc3c2=O)c1,120%
13,C=CCN1C(=O)CN=C(c2cccs2)c2c1sc1c2CCC1,92%
14,CN1CCN(C(=O)COc2cccc3ccccc23)CC1,98%
15,COc1cc(C(c2c(O)c3ccccc3oc2=O)c2c(C)n(C)n(-c3ccccc3)c2=O)ccc1O (configuration not stated),53%
16,CC(=O)NC1CC2CCC(C1)N2 (configuration not stated),98%
17,CC1CN2CCC3=C(CCCC3)C2(C)C1 (configuration not stated),77%
18,Cc1ccc(NC(=O)N(Cc2ccc3c(c2)OCO3)C2CCN(Cc3ccccc3)CC2)cc1C,17% (active)
19,CCc1ccccc1NC(=O)c1cccn(Cc2ccccc2F)c1=O,47% (active)
20,COc1cc(OC)cc(C(=O)Nc2ccc(Cl)cc2C(=O)c2ccccc2Cl)c1,171%
